ChEMBL document CHEMBL4513216, “Probing the Open Global Health Chemical Diversity Library for Multistage-Active Starting Points for Next-Generation Antimalarials” (ACS Infect Dis, 2020)
Among all 69,000 compounds or so, about 8,600 (12%) showed an effect of 50% or more. This excerpt belongs to a sample that is enriched for strong results.

system: Plasmodium berghei; experiment: Screen against P. berghei liver stage (PbLuc), transformed with Luciferase, at 10uM; format: functional, HepG2; settings: tested at 10 uM

Structure (SMILES) | INHIBITION [%]
Cc1nc(CN2CCC3(CCN(C(=O)c4ccoc4C)CC3)C2)cs1 | 66.2
CC(NC(=O)NC1CCN(Cc2ccccc2)CC1)c1nncn1C (stereo unspecified) | -12.3
CCOc1ccc2nc(CN3CCC(CN)C3)ccc2c1 (stereo unspecified) | 57.5
CC(C)NC(=O)N1CCc2onc(C(=O)NCCN(C)C)c2C1 | 95.7
CCC(C)CNC(=O)[C@@H]1CCCN1c1nccc(Nc2ccccc2)n1 (stereo partly specified) | 13.5
O=C1Nc2ccccc2C12CCN(c1nccs1)CC2 | -15.9
O=C(c1ccco1)N1CCO[C@@H]2CNC[C@@H]21 | 22.2
Cc1cnn(CC(C)NCc2ccccc2OCc2cccnc2)c1 (stereo unspecified) | 13.3
Cc1ccsc1C(=O)N1CCc2ncnc(NC(C)C)c2CC1 | 19.4
CCc1nc(CN(C(C)=O)C2CCN(Cc3csc(C)n3)C2)no1 (stereo unspecified) | -13.5
CC(C)C[C@@H](N)C(=O)N(C)Cc1csc(C(C)C)n1 | -40.5
COCCN1CCCC(c2cncc(Oc3ccccc3OC)n2)C1 (stereo unspecified) | -5.71
Cc1ccc(S(=O)(=O)N2CCN(CCCO)CC2)s1 | 30.1
O=C(CN1CCC(c2ccnn2CCO)CC1)NC1CCCC1 | -11.4
Cc1noc(C(C)C)c1C(=O)N1CCC(n2cccn2)CC1 | 26.5
NCCO[C@H]1C[C@@H](O)C12CCN(C(=O)CCOc1ccccc1)CC2 | 5.67
COCCNc1ccc(CC2CCCN(c3ncccn3)C2)nn1 (stereo unspecified) | 28.05
CN([C@@H]1CC[C@@H](N2CCOCC2)[C@@H]1O)S(=O)(=O)c1ccccc1 | 3
CSc1nccn1-c1cccc(C(=O)NCC(F)(F)F)c1 | 18.2
CCN(CC)CCNCc1cc(O)c2cc(C)ccc2n1 | 16.3
CCOc1cc2c(cc1CN1CCC3(CCCNC3=O)C1)CCC2 (stereo unspecified) | 41.2
c1cncc(-c2noc(CNc3ncnc4c3CCNCC4)n2)c1 | 8.74

Structure (SMILES) | INHIBITION [%]
Cc1ccc(Cl)cc1C(=O)N1CCC2(CC1)c1ccccc1[C@@H](N)[C@@H]2O | 80.1
COCCCNC(=O)c1cc(C(C)C)nc(N2CCCC2)n1 | -23.8
CC(C)c1nc(CNc2ccc(N3CCC(CO)CC3)cn2)cs1 | 13
CCCC(=O)Nc1ccc2c(c1)C1(CCOCC1)CN2CCOC | 52.1
O=C(NCc1ccc(Cl)s1)c1ccc(N2CCOC2=O)cc1 | 72.2
CN(Cc1ccncc1)C(=O)Nc1cnn(CC2CCCO2)c1 (stereo unspecified) | -5.53
COCC(=O)N1C[C@H]2CNC[C@@]2(C(=O)NCc2cc(C)n[nH]2)C1 | 59.5
Cc1cccc(N2CC[C@@H]3CN(C(=O)c4ccco4)CCO[C@@H]3C2)n1 | 49.5
COc1ccc2oc(-c3cn(C)nc3C)c(O)c(=O)c2c1 | 8.49
Cc1ccc(Nc2nccc(C3CN(CC(N)=O)C3)n2)nc1 | 46.6
Cc1nnc(N2CC[C@@]3(O)CCNC[C@H]3C2)c2ccccc12 | 25.8
COCCC(=O)N1CCCC2(CCCN2Cc2ccccc2F)C1 (stereo unspecified) | 19.5
CCc1ccc2nc(C)cc(C(=O)N3C[C@H]4CCC[C@@]4(CO)C3)c2c1 | 25.5
CCC(=O)N1CCC2(C=C(C(=O)N3CCCC3)c3ccccc32)CC1 | 34.9
O=C(CC1CC1)N1C[C@H]2CCN[C@H]2C1 | 24.6
COc1ccc(CC(=O)N2CCC3(CC2)CCN(CC(C)C)C3=O)cc1 | 35.8
Cc1cc(C(=O)N2CCC3(CCNCC3)CC2)c2cccc(C)c2n1 | 18.4
CN1CCN(Cc2ccc(-c3ccc(C(N)=O)cc3)nc2)CC1 | 24.2
CNC(=O)[C@@H]1COC[C@H]2CN(C(=O)COc3ccccc3)C[C@H]21 | 63
CCn1ncc2c1CN(C(=O)c1ccc3c(c1)OCO3)CC2COC (stereo unspecified) | 50.7
CN(Cc1cccc(-n2cccn2)c1)Cc1cccs1 | -29
O=C(O)Cn1nc(C2CC2)c2c(-c3cccs3)ccnc21 | 11.6

Structure (SMILES) | INHIBITION [%]
NCC1CCCCN1C(=O)Cc1cccc(Cl)c1 (stereo unspecified) | 19
CC(C)C(=O)N1CCCC1c1nc(N(C)C)ncc1-c1ccc(Cl)cc1 (stereo unspecified) | 26.7
CN1CCC(c2cncc(-c3cccc(Cl)c3)n2)CC1 | 19.6
CC(C)Oc1ncc(C(=O)N2CCC(CC(N)=O)CC2)cc1Cl | 16.9
Cc1noc2nc(C3CCN(Cc4cccnc4)CC3)cc(C(F)F)c12 | 48.3
O=C(c1ccc(C2CCCN2C(=O)c2cscn2)s1)N1CCSCC1 (stereo unspecified) | -30.6
CC(C)Cc1cc(NC(=O)c2cccnc2)n(C)n1 | -10.6
Cc1cnc(CN(C)C2CCN(CC(=O)Nc3nncs3)C2)o1 (stereo unspecified) | 20.9
Cc1nc(C(=O)N2C[C@@H]3CN(S(C)(=O)=O)CCO[C@@H]3C2)cs1 | 58.5
COc1ccccc1CN(C)Cc1ccnc(C2CCCO2)n1 (stereo unspecified) | 14.755
CC(C)c1cc(CN2CCNCC2)no1 | 30.8
CN(C)CC1CN(C(=O)Cc2ccccc2)Cc2nccn2C1 (stereo unspecified) | 31.6
Cc1ccc(C(=O)N2CCCC2c2nnc3n2CCCCC3)s1 (stereo unspecified) | 13
O=C(c1cc(-n2cnnn2)ccc1Cl)N1CCN(c2ccccc2)CC1 | 10.1
O=C(CCN1CCCCC1c1cc2ccccc2[nH]1)N1CCOCC1 (stereo unspecified) | 55.8
Cc1cc(NC(=O)CCn2nc(C)c3ccccc32)n(C(C)C)n1 | 59
CN(C)CC(=O)N1CCC2(CC1)CN(Cc1ccccc1)C2 | 33.4
COCCN1CCc2cc(C(=O)NC(C)C)c(NCC3CC3)nc2CC1 | 70.8
CCC(C)(CC(=O)O)NC(=O)Cc1ccccc1F (stereo unspecified) | 64.2
Cc1cc(CNC(=O)Cc2c(C)nc3cc(=O)[nH]n3c2C)no1 | 31.1
Cc1nn(C2CCS(=O)(=O)C2)c(O)c1Cc1ccccc1 (stereo unspecified) | 36.9
CCc1nc(CC)n(CC(=O)NCc2ccccc2C)n1 | 37.6

Structure (SMILES) | INHIBITION [%]
Cc1cccc(CN2C(=O)CC[C@@H]3[C@H]2CCN3Cc2ccc(C)s2)n1 | 33.5
Cc1nc(-c2cnn(C)c2)nc2c1CN(C(=O)c1cccnc1)CC2 | -4.99
CC(C)CN1CCn2nc(CNc3ncnc4[nH]cnc34)cc2C1 | 33
COC(=O)CC(NC(=O)c1cc(OC)c2c(c1)OCCO2)c1cccs1 (stereo unspecified) | 29.4
Cc1ccccc1CN(CCN(C)C)Cc1ccc(O)c(C(=O)O)c1 | 29.2
O=C(Cc1ccccn1)N1C[C@@H](Oc2cccnc2)[C@H]2OCCC[C@H]21 | 5.04
COC(=O)c1ccc(N2CCN(C(=O)c3ccc(O)nc3)C(C)C2)cc1 (stereo unspecified) | 2.97
CCNC(=O)C1(Cc2cc(-c3ccccc3)no2)CCCN(C)C1 (stereo unspecified) | 10.9
O=S1(=O)NCC2(CCN(c3ncccn3)CC2)COc2ccccc21 | -21.2
CN(C)C(=O)N1CCC2(CCCN(CCOc3ccccc3)C2)C1 (stereo unspecified) | -44.2
Cc1ccc(-n2c(SCC(=O)O)nnc2-c2cccc(C)c2)cc1 | 7.52
CN(C)C(=O)CO[C@H]1CN(Cc2ccc3c(c2)OCO3)[C@@H]2COC[C@H]12 | 47.4
c1ccc(CCN2CCc3c(ncn3C3CC3)C2)nc1 | -24.7
Cc1ccc2c(c1)CN(C(=O)c1cnc(C)cn1)C(CN(C)C)CO2 (stereo unspecified) | 66.5
COc1cc(C(=O)Nc2nc(C)no2)ccc1OC(F)F | 81.1
CN(C)CCN1C(=O)CCC12CCN(C(=O)CC1CC1)CC2 | -12.2
CCOc1cc(C)nc(N2CCN(C(=O)Cn3cc(C)cn3)CC2)n1 | -83.4
O=C(c1ccc(-c2cn[nH]c2)nc1)N1CCC(N2CCOCC2)CC1 | 10.1
O=C(NCCCn1cccn1)c1nc2ccccc2[nH]1 | 15.7
COCCN(C)C[C@@H]1CN(C(=O)c2sc3ccccc3c2C)C[C@@H]1CO | 17.6
COc1ccc(C)cc1CN1CCCC1c1noc(C2CC2)n1 (stereo unspecified) | 80.3
CN(C)CCN(Cc1cccc(F)c1)C(=O)c1ccc2nccn2c1 | 2.91

Structure (SMILES) | INHIBITION [%]
CN1CCOC(CN(C(=O)CN2CCCC2=O)c2nccs2)C1 (stereo unspecified) | 48.1
COCC(=O)N1CC(c2n[nH]cc2C)C1 | -41.1
COc1cccc(CC(=O)NCCc2nnc3n2CCCCC3)c1 | -11.3
Cc1nnc2n1CCN(C(=O)c1cc(Cl)c(Br)[nH]1)C2 | -33.32
CS(=O)(=O)N1CCCC12CCCN(C(=O)c1ccnnc1)C2 (stereo unspecified) | 26.4
Cc1cnc(N)c(C(=O)C2CCN(C(=O)c3cnc(C)nc3C)CC2)c1 | -2.11
CC(c1ccc(Cl)cc1)N1CCN(CCCS(C)(=O)=O)CC1 (stereo unspecified) | -5.1
O=C(NCc1nn(-c2ccccc2)c2c1CCC2)NC1CC1 | 30.2
CCCn1nc2c(cc1=O)CN(c1ncnc3sccc13)CC2 | 96.2
O=S(=O)(C1CC1)N1CC[C@H]2OCC[C@@]2(COc2ncccc2F)C1 | -58.9
CCC(NC(=O)Nc1ccc(OC)c(C)c1)c1ccncc1 (stereo unspecified) | 26.6
N#Cc1c[nH]nc1NCc1ccc2c(c1)OCO2 | -5.51
CN1C[C@@H]2COC[C@]2(C(=O)NCc2cccs2)C1 | 4.02
CN(CCS(=O)(=O)c1cc(Cl)ccc1Cl)CC(=O)Nc1ccc(F)cc1 | -8.22
CS(=O)(=O)Nc1ccn(Cc2ccc(Br)cc2)n1 | 49.9
Cn1ncc2c(=O)[nH]c(CN3CCCC3CCc3ccccc3)nc21 (stereo unspecified) | 19.6
Cc1ccc2ncn(C(C)Cn3cccn3)c(=O)c2c1 (stereo unspecified) | 3.82
Cc1cnc(N)c(C(=O)C2CCN(C(=O)c3ccccc3F)CC2)c1 | 56.9
